Screens as filed in PubChem BioAssay.
Sampled rows, rich in hits. Any-hit rate of the full collection: about 7.9%.
MCF10A rerep – A quantitative high throughput screen for small molecules that induce DNA re-replication in MCF 10a normal breast cells; MCF 10A DNA re-replication, Hoechst nuclear intensity, 48 h; Potency, µM (top dose mostly 46.1 µM), inactives show at the highest dose activity, positive = re-replication, usual class: activators; actives 2.9% (n = 350,000); AID 624296, 2012; note: % of control where 0% means no effect; nearly all actives have a fitted effect of over 50% in size
KB-3-1 cytotox – qHTS assay for MDR1-selective chemotherapeutics: Primary screen using the parental adenocarcinoma cell KB-3-1; actives 1.4% (n = 400,000); KB-3-1 viability, CellTiter-Glo ATP luminescence, 72 h; Potency, µM (highest dose often 46.1 µM), actives largely listed as cytotoxic; AID 1347075, 2019; note: % is set by controls: 0 for no effect and ±100 for the full control effect; nearly all actives have a fitted effect of over 60% in size
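KB-3-1 parental drug-naive adenocarcinoma cells in DMEM/10% FBS, incubated 72 h at 37 C with pin-transferred compounds across a concentration series. Viability by CellTiter-Glo luminescence; concentration-response curves fitted after normalization.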
HT1080 IDH1KD tx – qHTS for induction of synthetic lethality in tumor cells producing 2HG: qHTS for the HT-1080-IDH1KD cell line; Potency, µM (highest dose often 46.1 µM), for the others: at the highest dose activity, negative = toxicity, actives largely listed as cytotoxic; HT-1080 IDH1 knockdown viability, ATP luminescence, 48 h; AID 686971, 2013; actives 2% (n = 360,000);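 note: 0% = DMSO wells and -100% = cell-free medium wells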
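% activity derives from luminescence (CellTiter-Glo), normalised to DMSO and no-cell wells. HT-1080-IDH1KD cells, 750/well, had 48 h compound exposure at 37 °C.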
SW480 rerep – A quantitative high throughput screen for small molecules that induce DNA re-replication in SW480 colon adenocarcinoma cells; actives 1.8% (n = 340,000); AID 624297, 2012; Potency, µM (top dose mostly 46.1 µM), inactives show at the highest dose re-replication activation, hits mostly activators; SW480 DNA re-replication, Hoechst DNA content imaging, 48 h; note: % of control where 0% means no effect; nearly all actives have a fitted effect of over 55% in size
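250 cells/well; 23 nL cpd via pin tool; 48 hr, 37 C, 5% CO2; Hoechst 40 min; imager read of total nuclear intensity, ex 405/em 500-530 nm.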
KB-V1 MDR tox – qHTS assay for MDR1-selective chemotherapeutics: Primary screen using the drug-selected MDR subline cells KB-V1; actives 3.4% (n = 400,000); Potency, µM (top dose mostly 46.1 µM), hits mostly cytotoxic; KB-V1 MDR cells viability, CellTiter-Glo, 72 h; note: % is set by controls: 0 for no effect and ±100 for the full control effect; nearly all actives have a fitted effect of over 60% in size
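KB-V1 MDR subline cells in DMEM (phenol-red free, 10% FBS) exposed to compounds in qHTS concentration series for 72 h at 37 degrees C. Viability read by CellTiter-Glo luminescence; concentration-effect curves fitted after normalization and correction.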
HT1080-NT tox – qHTS for induction of synthetic lethality in tumor cells producing 2HG: qHTS for the HT-1080-NT fibrosarcoma cell line; Potency, µM (top dose mostly 46.1 µM), inactives show at the top dose activity, negative = less viability, actives largely listed as cytotoxic; actives 1.6% (n = 360,000); HT-1080-NT fibrosarcoma viability, CellTiter-Glo ATP luminescence, 48 h; AID 686970, 2013;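 note: NT is the 2HG producing partner of a matched IDH1 knockdown line; 0% = DMSO-treated cells and -100% = media-only wells without cells; nearly all actives have a fitted effect of over 55% in size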
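Fibrosarcoma NT cells, 750 per well in 5% FBS RPMI, were exposed to compound for 48 hours. Viability: CellTiter-Glo luminescence.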
Active calls of the source: *; i = inactive; ? = inconclusive; nt = not tested or not shown; [ ] = another dose, or the depositor's remark. Calls come from the whole dose curve; as a rule, active = well fitted curve in the direction sought with a large enough effect; inconclusive = small, poorly fitted or top-dose-only effect, or another doubt; inactive = no such curve, though single readings can be large; an effect the other way counts as inactive or inconclusive. Potency is the fitted concentration of half-maximal effect.

SMILES	MCF10A rerep	KB-3-1 cytotox	HT1080 IDH1KD tx	SW480 rerep	KB-V1 MDR tox	HT1080-NT tox
CCN(Cc1cc(=O)oc2cc(C)ccc12)c1ccccc1	11.7%	i	-23.2%	-15.1%	i	?
O=C(CN1CCC(NC(=O)Cc2ccccc2)CC1)Nc1ccccc1Br	-3.3%	i	-1.5%	-31.3%	i	-0.1%
COc1ccc(NC(=O)C#Cc2ccccc2)cc1OC	9.8%	18.4µM*	18.4µM*	26.8%	?	?
COc1ccccc1CCn1cnc(Cc2cccc(F)c2)c1C(C)C	nt	?	?	nt	18.4µM*	?
COc1ccc(-c2csc(NC(=S)NC(=O)c3ccc4ccccc4c3)n2)cc1OC	?	?	6.4%	14.6µM*	?	14.6%
Nc1nc(Nc2cccc(Cl)c2)nc(NCc2ccco2)c1[N+](=O)[O-]	?	16.4µM*	16.4µM*	?	?	?
CCN(CC)S(=O)(=O)c1cc(NC(=O)C(C)N2CCc3ccccc32)ccc1C (configuration not stated)	?	?	-24.3%	?	?	?
COC(CN(C)C(C(=O)NC1CCCCC1)c1ccccc1)OC (configuration not stated)	5.7%	i	13.2%	2.3%	?	18.0%
COc1cccc(/C=N/NC(=O)CNC(=O)CCc2ccccc2)c1O	14.3%	i	20.6µM*	9.9%	?	?
CN(C1=C(N2CCOCC2)C(=O)c2ccccc2C1=O)c1ccccc1	9.7%	i	-28.3%	5.8%	11.6µM*	-17.4%
CCOC(=O)CN1N=C(/C=C/c2ccc(OCC)cc2)CCC1=O	-0.8%	i	12.3%	2.4%	?	5.4%
N#CC1=C(SCC(=O)NC2CC2)NC(=O)C(C#N)C12CCCCC2 (configuration not stated)	19.6%	i	0.5%	-3.6%	i	10.0%
Cc1ccc(NS(=O)(=O)c2cc(C(=O)Nc3cccc([N+](=O)[O-])c3)ccc2C)cc1	?	i	?	0.9%	14.6µM*	-9.0%
COc1ccccc1-c1nnc2sc(COc3ccc(Cl)cc3Cl)nn12	?	?	-2.5%	5.2%	18.4µM*	-7.0%
COc1ccccc1NC(=O)C1=C(C)Nc2ncnn2C1c1ccccc1C (configuration not stated)	-187.6%[0.0737 µM]	i	-4.6%	4.11µM*	i	2.5%
O=C1C(N2CCOCC2)=Cc2cccc3cccc1c23	nt	i	0.3%	nt	16.4µM*	9.9%
COc1ccccc1-c1cc(NC=O)c2ncc(-c3cccc(C(F)(F)F)c3)n2c1	nt	?	-6.3%	nt	?	-9.0%
Cn1c(C(=O)NCc2ccc3c(c2)OCO3)cc2sccc21	-7.2%	i	-29.3%	3.8%	16.4µM*	-28.0%
CCOC(=O)c1c(NC(=O)/C=C/C(=O)O)sc(C)c1-c1ccc(C(C)(C)C)cc1	?	i	5.8µM*	18.4µM*	?	8.2µM*
O=c1c2c3c(sc2ncn1-n1cccc1)CCCCC3	11.7%	i	-2.6%	1.1%	?	-6.5%
CCOC(=O)c1c(NC(=O)c2ccc(F)cc2)sc2c1CCC(CC)C2 (configuration not stated)	nt	?	nt	nt	i	nt
NC(COCc1ccccc1)c1csc(Nc2ccc(S(N)(=O)=O)cc2)n1 (configuration not stated)	nt	i	-4.8%	nt	i	-15.5%
O=C1C=C(Nc2cccc3cccnc23)c2ccccc2C1=O	3.66µM*	5.8µM*	2.06µM*	7.31µM*	5.8µM*	?
COc1ccc(S(=O)(=O)N2CCCC2CNC(=O)C(=O)NCc2ccccc2)cc1 (configuration not stated)	-29.8%	?	-12.4%	-50.9%	?	-19.6%
COc1ccc(NC(=O)c2cccc3c(-c4cnn(C)c4)coc23)cc1	nt	i	-19.9%	nt	i	-11.2%
SMILES	MCF10A rerep	KB-3-1 cytotox	HT1080 IDH1KD tx	SW480 rerep	KB-V1 MDR tox	HT1080-NT tox
Cc1ccc(/C=N/N2CCN(Cc3ccc(C)cc3)CC2)cc1	-0.2%	i	2.2%	-9.1%	?	3.7%
C=CCn1c(=N)c(C(=O)NCCCOC)cc2c(=O)n3cc(C)ccc3nc21	8.2µM*	i	19.2%	?	?	1.3%
Cc1ccc2nc(SCC(=O)c3ccccc3)nc(=O)n2c1	0.7%	i	-6.4%	1.84µM*	i	-4.6%
COc1ccc(NC(=O)c2cc(S(=O)(=O)N3CCOCC3)ccc2N2CCOCC2)cc1	10.1%	nt	14.4%	13.8%	nt	6.1%
CCCCN1C(N)=NC[C@@H]1C(C)O (some centres not stated)	13.4%	i	0.0%	-11.4%	?	0.0%
COC(=O)CNC(c1ccccc1)c1cc(Br)ccc1NS(=O)(=O)c1ccc(C)cc1 (configuration not stated)	8.8%	i	-21.1%	4.1%	5.8µM*	-20.7%
Cc1nc2ccccc2nc1SCC(=O)c1ccccc1	13.4%	?	-6.4%	-1.3%	2.59µM*	1.5%
CSc1ccc(/C=N/NC(=O)c2ccccc2Cl)cc1	23.1µM*	?	?	?	?	?
Cc1cc(C(C)(C)C)ccc1NC(=O)CC(C)(C)CC(=O)O	3.4%	i	12.8%	5.2%	i	20.5%
CCc1ccccc1NC(=O)CCS(=O)(=O)c1ccc(C)cc1	0.7%	i	-2.1%	-5.9%	i	-3.5%
O=S(c1cc(Cl)cc(Cl)c1O)c1cc(Cl)cc(Cl)c1O	13.3µM*	?	?	0.0%	?	?
COc1ccc(C2C(C#N)=C(C)NC3=C2C(=O)c2ccccc23)cc1 (configuration not stated)	17.1%	i	10.2%	0.1%	i	0.8%
CN(C)C(=O)c1ccc(N=Nc2c(O)c3ccccc3[nH]c2=O)cc1	12.4%	i	6.51µM*	?	?	5.8µM*
Cc1ccc2[nH]c(=O)c(-c3nc4cc(C)ccn4c3NCc3ccco3)cc2c1	-3.5%	i	-3.0%[9.24 µM]	-5.1%	?	?
c1ccc(N/N=C(\Cc2ncc[nH]2)c2ccccc2)cc1	2.0%	i	-15.7%	4.7%	?	-18.4%
Cc1ccc(N=C2C(=O)Nc3ccccc32)cc1	1.5%	i	0.7%	-11.8%	i	-0.8%
